Laboratory results published in ChEMBL document CHEMBL1961873, “Compounds: GSK PKIS; Assays: Nanosyn kinase panel” (2012).

These compounds were tested on Tyrosine-protein kinase ABL1 (Homo sapiens), P00519 [M351T]. Settings: at 1 µM.

**Q.** CN1CCN(C(=O)c2ccc(NC(=O)Nc3ccc(N(C)c4ccnc(Nc5ccc(CS(C)(=O)=O)cc5)n4)cc3)cc2)CC1 was tested. Which inhibition did it give?
**A.** 72.6%

**Q.** CC(C)c1ccc2c(c1)NC(=O)/C2=N/Nc1ccc(S(N)(=O)=O)cc1 was tested. Which inhibition did it give?
**A.** 38%

**Q.** How did the inhibition turn out when C[C@@H](Oc1cc(-n2cnc3ccc(OC[C@@H](O)CO)cc32)sc1C(N)=O)c1ccccc1Cl was run?
**A.** 8.84%

**Q.** For CN(C)CCCn1c(-c2nonc2N)nc2cnccc21, which inhibition is on record?
**A.** 3.51%

**Q.** With O=C1Nc2ccc(-c3cccnc3)cc2C1=Cc1cc(Br)c(O)c(Br)c1 as the compound, how does the inhibition read?
**A.** 6.55%

**Q.** How did the inhibition turn out when CC(C)c1ccc(Nc2nccc(-c3cnn4ncccc34)n2)cc1 was run?
**A.** 10.2%

**Q.** How did the inhibition turn out when N#Cc1cccc(Nc2nccc(-c3cnn4ncccc34)n2)c1 was run?
**A.** 60.8%

**Q.** How did the inhibition turn out when Cc1ccc(NC(=O)CC2CC2)cc1-c1ccc(C(=O)NCC2CC2)cc1 was run?
**A.** 3.09%

**Q.** For Cc1ccc2c(c1)/C(=N/Nc1ccc(S(N)(=O)=O)cc1)C(=O)N2, which inhibition is on record?
**A.** 8.33%

**Q.** With CCS(=O)(=O)c1ccc(OC)c(Nc2nccc(N(C)c3ccc4c(C)n[nH]c4c3)n2)c1 as the compound, how does the inhibition read?
**A.** 88.3%

**Q.** For Nc1nccc(-c2c(-c3ccc(F)cc3)nn3cc(C(F)(F)F)ccc23)n1, which inhibition is on record?
**A.** 1.14%

**Q.** Which inhibition does the source give for N#Cc1c(NC(=O)c2ccccc2F)sc2c1CCCC2 here?
**A.** 0.57%

**Q.** With Cc1cc(Cl)cc2c1NC(=O)C2=NNc1ccc(S(N)(=O)=O)cc1 as the compound, how does the inhibition read?
**A.** 6.65%

**Q.** Which inhibition does the source give for c1ccc(Cc2nc3ccc(Nc4ncnc5ccccc45)cc3[nH]2)cc1 here?
**A.** 5.2%

**Q.** Cc1ccc(O)cc1Nc1ccnc2ccc(S(C)(=O)=O)cc12 was tested. Which inhibition did it give?
**A.** 94.3%

**Q.** For COc1cc(/C=N/Nc2ncnc3c2cnn3C(C)C)ccc1O, which inhibition is on record?
**A.** 80.5%

**Q.** With FC(F)(F)c1ccc(-c2nn3ncccc3c2-c2ccnc(Nc3ccc4c(c3)OCCO4)n2)cc1 as the compound, how does the inhibition read?
**A.** 13.9%

**Q.** With Nc1ccc(C#Cc2cncnc2Nc2ccc(OCc3cccc(F)c3)c(Cl)c2)cc1 as the compound, how does the inhibition read?
**A.** 0.91%

**Q.** For COc1cc2ncn(-c3cc(OCc4ccccc4S(C)(=O)=O)c(C#N)s3)c2cc1OC, which inhibition is on record?
**A.** 49.6%

**Q.** With NS(=O)(=O)c1ccc(NC=C2C(=O)Nc3ccc4ncsc4c32)cc1 as the compound, how does the inhibition read?
**A.** 50.6%

**Q.** How did the inhibition turn out when Nc1nccc(-c2c(-c3ccc(F)cc3)ncn2CCCN2CCOCC2)n1 was run?
**A.** 3.75%

**Q.** For O=C1Nc2ccccc2/C1=C/Nc1ccc2[nH]c(=O)[nH]c2c1, which inhibition is on record?
**A.** 24.6%

**Q.** How did the inhibition turn out when Cc1ccc(C(=O)NC2CC2)cc1-c1ccc2[nH]ncc2c1 was run?
**A.** 2.89%

**Q.** COC(=O)c1cncc(/C=C/c2c(C)cc(O)cc2C)c1 was tested. Which inhibition did it give?
**A.** 66.3%

**Q.** How did the inhibition turn out when COc1cc(Nc2nccc(-c3cnn4ncccc34)n2)cc(OC)c1 was run?
**A.** 63.4%

**Q.** How did the inhibition turn out when COc1ccc2ncnc(Nc3ccc(OCc4ccccc4)cc3)c2c1 was run?
**A.** 2.67%

**Q.** How did the inhibition turn out when CCn1c(-c2nonc2N)nc2ccc(F)cc21 was run?
**A.** 2.4%

**Q.** For NC(=O)c1cccc(Nc2nccc(Nc3cccc(F)c3)n2)c1, which inhibition is on record?
**A.** 57.7%

**Q.** CN(C)C(=O)O[C@H]1CN[C@H](C#Cc2cc3ncnc(Nc4ccc(OCc5cccc(F)c5)c(Cl)c4)c3s2)C1 was tested. Which inhibition did it give?
**A.** 0.49%

**Q.** How did the inhibition turn out when COc1cc2ncnc(Nc3ccc(C)c(O)c3)c2cc1OC was run?
**A.** 84.5%

**Q.** Which inhibition does the source give for COc1cccc(-n2ncc3c(N/N=C/c4ccc(C)cc4)ncnc32)c1 here?
**A.** 73.7%

**Q.** With COC(=O)c1ccc2c(c1)C(=Cc1cc(Br)c(O)c(Br)c1)C(=O)N2 as the compound, how does the inhibition read?
**A.** 12.9%

**Q.** With Cc1ccc(Nc2ccnc(Nc3cccc(C(N)=O)c3)n2)cc1O as the compound, how does the inhibition read?
**A.** 95%

**Q.** For NS(=O)(=O)c1ccc(-c2cc3ccncc3cc2OCc2ccccc2)cc1, which inhibition is on record?
**A.** 4.42%

The compounds below were run on Tyrosine-protein kinase ABL1 (Homo sapiens), P00519 [Q252H]. Settings: at 0.1 µM.

**Q.** Which inhibition does the source give for CN1CCN(C(=O)c2ccc(NC(=O)Nc3ccc(N(C)c4ccnc(Nc5ccc(CS(C)(=O)=O)cc5)n4)cc3)cc2)CC1 here?
**A.** 21%

**Q.** For CC(C)c1ccc2c(c1)NC(=O)/C2=N/Nc1ccc(S(N)(=O)=O)cc1, which inhibition is on record?
**A.** 4.4%

**Q.** Which inhibition does the source give for C[C@@H](Oc1cc(-n2cnc3ccc(OC[C@@H](O)CO)cc32)sc1C(N)=O)c1ccccc1Cl here?
**A.** -1.76%

**Q.** How did the inhibition turn out when CN(C)CCCn1c(-c2nonc2N)nc2cnccc21 was run?
**A.** 3.76%

**Q.** For O=C1Nc2ccc(-c3cccnc3)cc2C1=Cc1cc(Br)c(O)c(Br)c1, which inhibition is on record?
**A.** 2.79%

**Q.** CC(C)c1ccc(Nc2nccc(-c3cnn4ncccc34)n2)cc1 was tested. Which inhibition did it give?
**A.** 2.85%

**Q.** With N#Cc1cccc(Nc2nccc(-c3cnn4ncccc34)n2)c1 as the compound, how does the inhibition read?
**A.** 15.2%

**Q.** For Cc1ccc(NC(=O)CC2CC2)cc1-c1ccc(C(=O)NCC2CC2)cc1, which inhibition is on record?
**A.** 6.39%

**Q.** Cc1ccc2c(c1)/C(=N/Nc1ccc(S(N)(=O)=O)cc1)C(=O)N2 was tested. Which inhibition did it give?
**A.** 1.64%

**Q.** How did the inhibition turn out when CCS(=O)(=O)c1ccc(OC)c(Nc2nccc(N(C)c3ccc4c(C)n[nH]c4c3)n2)c1 was run?
**A.** 57.7%

**Q.** Nc1nccc(-c2c(-c3ccc(F)cc3)nn3cc(C(F)(F)F)ccc23)n1 was tested. Which inhibition did it give?
**A.** 1.06%

**Q.** With N#Cc1c(NC(=O)c2ccccc2F)sc2c1CCCC2 as the compound, how does the inhibition read?
**A.** -0.76%

**Q.** How did the inhibition turn out when Cc1cc(Cl)cc2c1NC(=O)C2=NNc1ccc(S(N)(=O)=O)cc1 was run?
**A.** 4.15%

**Q.** c1ccc(Cc2nc3ccc(Nc4ncnc5ccccc45)cc3[nH]2)cc1 was tested. Which inhibition did it give?
**A.** 4.19%

**Q.** Which inhibition does the source give for Cc1ccc(O)cc1Nc1ccnc2ccc(S(C)(=O)=O)cc12 here?
**A.** 93%

**Q.** How did the inhibition turn out when COc1cc(/C=N/Nc2ncnc3c2cnn3C(C)C)ccc1O was run?
**A.** 35.4%

**Q.** For FC(F)(F)c1ccc(-c2nn3ncccc3c2-c2ccnc(Nc3ccc4c(c3)OCCO4)n2)cc1, which inhibition is on record?
**A.** 2.75%

**Q.** With Nc1ccc(C#Cc2cncnc2Nc2ccc(OCc3cccc(F)c3)c(Cl)c2)cc1 as the compound, how does the inhibition read?
**A.** 2.9%

**Q.** How did the inhibition turn out when COc1cc2ncn(-c3cc(OCc4ccccc4S(C)(=O)=O)c(C#N)s3)c2cc1OC was run?
**A.** 10%

**Q.** NS(=O)(=O)c1ccc(NC=C2C(=O)Nc3ccc4ncsc4c32)cc1 was tested. Which inhibition did it give?
**A.** 14.4%

**Q.** How did the inhibition turn out when Nc1nccc(-c2c(-c3ccc(F)cc3)ncn2CCCN2CCOCC2)n1 was run?
**A.** 2.53%

**Q.** Which inhibition does the source give for O=C1Nc2ccccc2/C1=C/Nc1ccc2[nH]c(=O)[nH]c2c1 here?
**A.** 8.42%

**Q.** Which inhibition does the source give for Cc1ccc(C(=O)NC2CC2)cc1-c1ccc2[nH]ncc2c1 here?
**A.** -1.32%

**Q.** COC(=O)c1cncc(/C=C/c2c(C)cc(O)cc2C)c1 was tested. Which inhibition did it give?
**A.** 15.9%

**Q.** With COc1cc(Nc2nccc(-c3cnn4ncccc34)n2)cc(OC)c1 as the compound, how does the inhibition read?
**A.** 18%

**Q.** Which inhibition does the source give for COc1ccc2ncnc(Nc3ccc(OCc4ccccc4)cc3)c2c1 here?
**A.** 0.25%

**Q.** With CCn1c(-c2nonc2N)nc2ccc(F)cc21 as the compound, how does the inhibition read?
**A.** 4.86%

**Q.** How did the inhibition turn out when NC(=O)c1cccc(Nc2nccc(Nc3cccc(F)c3)n2)c1 was run?
**A.** 9.5%

**Q.** How did the inhibition turn out when CN(C)C(=O)O[C@H]1CN[C@H](C#Cc2cc3ncnc(Nc4ccc(OCc5cccc(F)c5)c(Cl)c4)c3s2)C1 was run?
**A.** 4.6%

**Q.** For COc1cc2ncnc(Nc3ccc(C)c(O)c3)c2cc1OC, which inhibition is on record?
**A.** 41.1%

**Q.** How did the inhibition turn out when COc1cccc(-n2ncc3c(N/N=C/c4ccc(C)cc4)ncnc32)c1 was run?
**A.** 37.6%

**Q.** How did the inhibition turn out when COC(=O)c1ccc2c(c1)C(=Cc1cc(Br)c(O)c(Br)c1)C(=O)N2 was run?
**A.** 2.75%

**Q.** How did the inhibition turn out when Cc1ccc(Nc2ccnc(Nc3cccc(C(N)=O)c3)n2)cc1O was run?
**A.** 67.6%

**Q.** For NS(=O)(=O)c1ccc(-c2cc3ccncc3cc2OCc2ccccc2)cc1, which inhibition is on record?
**A.** 4.84%
